What is called AC50 is the concentration at which the activity in the assay is half-maximal.

Records with an inconclusive call do not appear. Calls of active or inactive are those of the source. Rule for the calls: active = hit-call score of the fitted dose curve at least 0.9, where 1 is the maximum; inconclusive = response in the unintended direction; inactive = score below 0.9.

The target in assay [1] is bovine Gamma-Aminobutyric Acid Type A Receptor BDZ, alpha 1 site (GABARa1), GABRA1 (gene 780973) (UniProt P08219). As to the kind of experiment: NVS_LGIC_bGABARa1: NovaScreen (NVS) Ligand-Gated Ion Channel Assay for bovine Gamma-Aminobutyric Acid Type A Receptor BDZ, alpha 1 site (GABARa1) (AID 2283321). The method, boiled down:
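Radioligand competition binding on bovine cortical membranes, 0.75 h, filter-based scintillation counting. Primary single concentration 25 uM in duplicate; actives rerun in concentration-response to 50 uM max. Loss of signal fitted versus DMSO.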

The target of assay [2] is bovine Gamma-Aminobutyric Acid Type A Receptor BDZ, alpha 5 site (GABARa5), GABRA5 (gene 523515) (UniProt Q08E50). As to the kind of experiment: NVS_LGIC_bGABARa5: NovaScreen (NVS) Ligand-Gated Ion Channel Assay for bovine Gamma-Aminobutyric Acid Type A Receptor BDZ, alpha 5 site (GABARa5) (AID 2283323). A digest of the protocol:
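Radioligand competitive displacement binding on bovine hippocampal membranes, read 1 hr after dosing by filter-based scintillation counting. Primary screen at 25 uM in duplicate; actives (e.g. ≥30% inhibition) then run in concentration-response up to 50 uM.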

Assay [3] addresses bovine Gamma-Aminobutyric Acid Type A Receptor Agonist (GABAR Agonist), GABRA1 (gene 780973) (UniProt P08219). Nature of the assay: NVS_LGIC_bGABAR_Agonist: NovaScreen (NVS) Ligand-Gated Ion Channel Assay for bovine Gamma-Aminobutyric Acid Type A Receptor Agonist (GABAR Agonist) (AID 2283338). The method, boiled down:
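Radioligand binding to bovine cerebellar membranes in agonist format, read by filter-based scintillation counting after 1 h. Primary screen in duplicate at 25 uM, with actives followed in concentration series. Gain of signal versus DMSO.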

For assay [4], the target named is rat Oxytocin Receptor (OXT), Oxtr (gene 25342) (UniProt P70536). Nature of the assay: NVS_GPCR_rOXT: NovaScreen (NVS) G Protein-Coupled Receptor Assay for rat Oxytocin Receptor (OXT) (AID 2283330). A digest of the protocol: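 Radioligand displacement on rat uterine membranes, 1 h incubation, filter-based scintillation counting. Chemicals were screened in duplicate at 25 uM, and those passing threshold were retested in concentration-response up to 50 uM. Loss of binding was fitted versus DMSO.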
Sequence of rat Oxytocin Receptor (OXT), Oxtr (gene 25342) (P70536 whole entry, looked up): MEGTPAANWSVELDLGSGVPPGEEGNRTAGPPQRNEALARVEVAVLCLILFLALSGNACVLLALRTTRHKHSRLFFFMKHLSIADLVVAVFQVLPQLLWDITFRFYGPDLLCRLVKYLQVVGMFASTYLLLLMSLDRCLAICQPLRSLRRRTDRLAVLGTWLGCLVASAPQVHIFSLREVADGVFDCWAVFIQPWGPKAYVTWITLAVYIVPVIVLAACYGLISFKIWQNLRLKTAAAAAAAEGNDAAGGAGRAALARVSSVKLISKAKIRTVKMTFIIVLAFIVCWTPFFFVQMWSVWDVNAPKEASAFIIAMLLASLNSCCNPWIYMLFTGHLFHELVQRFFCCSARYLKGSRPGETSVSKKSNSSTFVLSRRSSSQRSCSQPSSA

The next assay concerns NCBI gene 100848466. As to the kind of experiment: NVS_NR_bPR: NovaScreen (NVS) Nuclear Receptor Binding Assay for bovine Progextron Receptor (PR) (AID 2283343).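 For AC50: actives lower bound radioligand signal below DMSO meaning displacement of the label.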 The method, boiled down: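 Bovine uterine membrane preparation, cell-free; radioligand competitive displacement measured by scintillation counting 18 hours after dosing. Loss of signal versus DMSO baseline indicates binding; primary HTS single concentration 25 uM in duplicate, actives followed in concentration series.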

Assay [5] has as its target human Serotonin, 5-Hydroxytryptamine Receptor 3 (5HT3), HTR3A (gene 3359) (UniProt P46098). As to the kind of experiment: NVS_LGIC_h5HT3: NovaScreen (NVS) Ligand-Gated Ion Channel Assay for human Serotonin, 5-Hydroxytryptamine Receptor 3 (5HT3) (AID 2283325). The method, boiled down:
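Radioligand displacement binding to human 5-HT3 from HEK293 membranes, read by filter-based scintillation counting after 1 h. Screen at 25 uM in duplicate; chemicals passing threshold were retested in concentration-response up to 50 uM.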

Assay [6] deals with rat Glutamate, NMDA Agonist Site (GluNMDA), Grin1 (gene 24408) (UniProt P35439). Nature of the assay: NVS_LGIC_rGluNMDA_Agonist: NovaScreen (NVS) Ligand-Gated Ion Channel Assay for rat Glutamate, NMDA Agonist Site (GluNMDA) (AID 2283327). The method, boiled down: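 Rat forebrain membranes, radioligand binding in the agonist-site protocol; 1 h after dosing; filter-based scintillation counting. Single-concentration duplicate screen at 25 uM, then concentration-response up to 50 uM for actives; gain-of-signal vs DMSO.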

Assay [7] concerns the target human Constitutive Androstane Receptor (CAR), NR1I3 (gene 9970) (UniProt Q14994). Nature of the assay: NVS_NR_hCAR_Agonist: NovaScreen (NVS) Nuclear Receptor Binding Assay for human Constitutive Androstane Receptor Agonism (CAR) (AID 2283328). The method, boiled down: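 Cell-free TR-FRET binding readout with extracted human CAR protein, read 1 h after dosing. Gain of signal fitted against DMSO baseline. Single-concentration duplicates at 25 uM, then concentration-response up to 50 uM for actives.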

For assay [8], the target named is human Androgen Receptor (AR), AR (gene 367) (UniProt P10275). As to the kind of experiment: NVS_NR_hAR: NovaScreen (NVS) Nuclear Receptor Binding Assay for human Androgen Receptor (AR) (AID 2283332). The method, boiled down: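 Actives from a duplicate 25 uM single-point screen went on to concentration series. Read-out after 20 h was scintillation counting of displaced radioligand in LnCAP extract, with DMSO as baseline.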
Sequence of human Androgen Receptor (AR), AR (gene 367) (P10275 whole entry, looked up): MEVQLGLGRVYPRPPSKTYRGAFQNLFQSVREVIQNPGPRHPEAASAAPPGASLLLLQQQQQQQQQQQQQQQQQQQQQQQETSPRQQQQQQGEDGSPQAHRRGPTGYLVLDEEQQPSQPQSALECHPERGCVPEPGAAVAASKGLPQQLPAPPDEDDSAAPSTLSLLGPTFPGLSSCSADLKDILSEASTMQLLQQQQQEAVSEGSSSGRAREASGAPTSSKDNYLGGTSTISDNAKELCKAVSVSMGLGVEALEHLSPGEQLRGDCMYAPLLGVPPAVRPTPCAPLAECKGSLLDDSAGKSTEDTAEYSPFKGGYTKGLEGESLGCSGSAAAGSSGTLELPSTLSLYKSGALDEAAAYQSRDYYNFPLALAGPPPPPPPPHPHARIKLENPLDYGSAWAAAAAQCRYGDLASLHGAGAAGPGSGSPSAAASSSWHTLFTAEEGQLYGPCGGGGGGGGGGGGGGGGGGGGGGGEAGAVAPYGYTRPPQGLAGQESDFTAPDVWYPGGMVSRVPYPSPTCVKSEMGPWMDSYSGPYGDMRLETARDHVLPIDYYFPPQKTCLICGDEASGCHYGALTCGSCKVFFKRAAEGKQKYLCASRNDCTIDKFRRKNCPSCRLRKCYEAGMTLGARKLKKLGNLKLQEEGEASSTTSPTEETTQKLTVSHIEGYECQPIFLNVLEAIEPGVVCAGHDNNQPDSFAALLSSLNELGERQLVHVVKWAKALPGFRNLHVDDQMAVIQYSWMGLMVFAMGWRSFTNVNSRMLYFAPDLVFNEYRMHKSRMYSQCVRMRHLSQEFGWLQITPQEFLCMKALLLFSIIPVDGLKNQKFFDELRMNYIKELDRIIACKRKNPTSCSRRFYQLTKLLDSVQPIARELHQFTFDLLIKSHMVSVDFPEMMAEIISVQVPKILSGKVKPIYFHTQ

The target in assay [9] is Voltage-gated inwardly rectifying potassium channel KCNH2 (Homo sapiens) (UniProt Q12809). As to the kind of experiment: NVS_IC_hKhERGCh: NovaScreen (NVS) Ion Channel Assay for human Potassium Channel ERG (KhERGCh) (AID 2283333). The method, boiled down:
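Cell-free radioligand competition binding on hERG protein extracted from CHO cells, read by filter-based scintillation counting 0.75 h after dosing. Primary screen at 25 uM in duplicate, actives followed in concentration series. Signal loss fitted versus DMSO.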

Assay [10] is described as follows: NVS_IC_rCaBTZCHL: NovaScreen (NVS) Ion Channel Assay for Calcium Channel, Type L, Benzothiazepine Site (CaBTZCHL) (AID 2283337). The method, boiled down:
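Scintillation counting of filter-bound radioligand gave the read-out, with reduced binding versus DMSO scored as activity. Membranes came from rat cortex and were read 1.5 h after compound addition. Chemicals were screened first in duplicate at 25 uM.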

The target in assay [11] is rat Glycine Receptor, Strychnine-sensitive (GlyRStrySens), Glra1 (gene 25674) (UniProt P07727). Nature of the assay: NVS_LGIC_rGlyRStrySens: NovaScreen (NVS) Ligand-Gated Ion Channel Assay for rat Glycine Receptor, Strychnine-sensitive (GlyRStrySens) (AID 2283341). A digest of the protocol:
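Radioligand displacement on rat spinal cord membranes, 1 hr, filter scintillation read-out. Single-concentration duplicate screen at 25 uM; chemicals meeting threshold (e.g., 30% inhibition) rerun in concentration-response up to 50 uM. Loss of binding fitted versus DMSO.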

Sequence of Voltage-gated inwardly rectifying potassium channel KCNH2 (Homo sapiens) (Q12809 whole entry, looked up): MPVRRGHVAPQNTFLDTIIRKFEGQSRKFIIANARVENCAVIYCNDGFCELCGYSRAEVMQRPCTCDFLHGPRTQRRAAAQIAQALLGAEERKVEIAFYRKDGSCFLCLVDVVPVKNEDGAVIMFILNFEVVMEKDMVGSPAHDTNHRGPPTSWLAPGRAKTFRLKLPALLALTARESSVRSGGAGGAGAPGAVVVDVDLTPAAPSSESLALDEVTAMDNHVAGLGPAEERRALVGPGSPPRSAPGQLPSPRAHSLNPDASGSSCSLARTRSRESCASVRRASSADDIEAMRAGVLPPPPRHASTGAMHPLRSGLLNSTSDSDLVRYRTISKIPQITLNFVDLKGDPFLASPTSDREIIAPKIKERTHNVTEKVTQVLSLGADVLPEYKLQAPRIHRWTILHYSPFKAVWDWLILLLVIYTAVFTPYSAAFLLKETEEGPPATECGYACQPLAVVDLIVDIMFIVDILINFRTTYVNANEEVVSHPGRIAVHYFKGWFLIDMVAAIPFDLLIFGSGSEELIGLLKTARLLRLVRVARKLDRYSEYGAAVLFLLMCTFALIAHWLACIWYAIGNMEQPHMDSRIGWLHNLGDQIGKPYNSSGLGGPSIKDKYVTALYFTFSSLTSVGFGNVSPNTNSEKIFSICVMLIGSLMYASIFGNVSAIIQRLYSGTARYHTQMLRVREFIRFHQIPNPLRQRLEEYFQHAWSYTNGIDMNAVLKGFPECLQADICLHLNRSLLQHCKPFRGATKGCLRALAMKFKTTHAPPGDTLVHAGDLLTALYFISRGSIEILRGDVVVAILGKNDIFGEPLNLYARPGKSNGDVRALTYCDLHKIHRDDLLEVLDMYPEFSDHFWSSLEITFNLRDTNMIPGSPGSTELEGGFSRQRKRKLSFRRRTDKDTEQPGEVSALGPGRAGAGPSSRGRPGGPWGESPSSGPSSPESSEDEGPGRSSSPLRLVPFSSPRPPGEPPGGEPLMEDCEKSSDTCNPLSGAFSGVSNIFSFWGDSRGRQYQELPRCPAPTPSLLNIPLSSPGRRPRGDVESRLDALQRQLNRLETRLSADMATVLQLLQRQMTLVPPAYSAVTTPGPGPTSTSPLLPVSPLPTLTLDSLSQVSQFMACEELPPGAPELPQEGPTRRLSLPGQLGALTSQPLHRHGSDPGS
Sequence of bovine Gamma-Aminobutyric Acid Type A Receptor BDZ, alpha 1 site (GABARa1), GABRA1 (gene 780973) (P08219 whole entry, looked up): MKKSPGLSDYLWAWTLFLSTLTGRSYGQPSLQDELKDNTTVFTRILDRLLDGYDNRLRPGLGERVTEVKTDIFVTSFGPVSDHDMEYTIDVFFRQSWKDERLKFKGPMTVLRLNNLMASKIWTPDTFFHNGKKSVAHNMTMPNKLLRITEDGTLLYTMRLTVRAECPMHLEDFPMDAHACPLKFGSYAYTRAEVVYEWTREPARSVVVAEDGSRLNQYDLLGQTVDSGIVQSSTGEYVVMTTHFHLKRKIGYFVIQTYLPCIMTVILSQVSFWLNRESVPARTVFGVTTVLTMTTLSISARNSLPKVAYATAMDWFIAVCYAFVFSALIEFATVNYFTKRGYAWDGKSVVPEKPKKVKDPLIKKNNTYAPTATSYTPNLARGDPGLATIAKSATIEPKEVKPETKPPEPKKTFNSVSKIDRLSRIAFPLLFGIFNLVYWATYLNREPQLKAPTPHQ
Sequence of bovine Gamma-Aminobutyric Acid Type A Receptor Agonist (GABAR Agonist), GABRA1 (gene 780973) (P08219 whole entry, looked up): as above
Sequence of bovine Gamma-Aminobutyric Acid Type A Receptor BDZ, alpha 5 site (GABARa5), GABRA5 (gene 523515) (Q08E50 whole entry, looked up): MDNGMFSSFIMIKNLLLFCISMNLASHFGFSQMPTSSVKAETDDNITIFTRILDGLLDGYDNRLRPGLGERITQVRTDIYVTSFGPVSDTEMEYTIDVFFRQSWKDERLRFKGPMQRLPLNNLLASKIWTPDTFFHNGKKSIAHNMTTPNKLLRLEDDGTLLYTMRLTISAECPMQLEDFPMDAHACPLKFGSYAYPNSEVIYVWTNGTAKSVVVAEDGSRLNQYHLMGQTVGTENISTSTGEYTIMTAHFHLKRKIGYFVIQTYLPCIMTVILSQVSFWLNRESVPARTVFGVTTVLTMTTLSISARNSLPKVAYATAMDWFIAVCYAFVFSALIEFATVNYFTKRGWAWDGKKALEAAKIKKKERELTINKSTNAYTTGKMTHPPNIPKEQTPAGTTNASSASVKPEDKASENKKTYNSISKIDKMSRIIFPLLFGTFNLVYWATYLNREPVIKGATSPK
Sequence of rat Glycine Receptor, Strychnine-sensitive (GlyRStrySens), Glra1 (gene 25674) (P07727 whole entry, looked up): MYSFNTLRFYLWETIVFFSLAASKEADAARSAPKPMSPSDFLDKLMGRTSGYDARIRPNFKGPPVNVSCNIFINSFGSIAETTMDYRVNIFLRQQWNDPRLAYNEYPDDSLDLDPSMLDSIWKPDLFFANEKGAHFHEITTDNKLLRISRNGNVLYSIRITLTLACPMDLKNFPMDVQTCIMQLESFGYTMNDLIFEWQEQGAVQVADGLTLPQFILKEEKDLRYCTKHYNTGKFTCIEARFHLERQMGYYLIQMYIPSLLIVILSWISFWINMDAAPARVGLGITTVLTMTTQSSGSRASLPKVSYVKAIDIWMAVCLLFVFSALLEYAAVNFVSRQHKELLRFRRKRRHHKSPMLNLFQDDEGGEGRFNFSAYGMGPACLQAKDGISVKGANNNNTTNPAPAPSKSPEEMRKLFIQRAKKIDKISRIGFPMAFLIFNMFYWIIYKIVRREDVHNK
Sequence of human Constitutive Androstane Receptor (CAR), NR1I3 (gene 9970) (Q14994 whole entry, looked up): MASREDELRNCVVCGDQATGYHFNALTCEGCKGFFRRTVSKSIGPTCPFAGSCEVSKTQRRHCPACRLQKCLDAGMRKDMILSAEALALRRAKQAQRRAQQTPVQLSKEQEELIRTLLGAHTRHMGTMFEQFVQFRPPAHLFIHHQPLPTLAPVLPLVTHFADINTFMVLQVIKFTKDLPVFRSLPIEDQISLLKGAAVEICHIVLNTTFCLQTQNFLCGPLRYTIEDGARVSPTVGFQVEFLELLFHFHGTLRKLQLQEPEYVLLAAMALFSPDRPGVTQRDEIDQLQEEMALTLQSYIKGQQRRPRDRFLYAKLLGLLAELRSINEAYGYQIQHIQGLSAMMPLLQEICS
Sequence of human Serotonin, 5-Hydroxytryptamine Receptor 3 (5HT3), HTR3A (gene 3359) (P46098 whole entry, looked up): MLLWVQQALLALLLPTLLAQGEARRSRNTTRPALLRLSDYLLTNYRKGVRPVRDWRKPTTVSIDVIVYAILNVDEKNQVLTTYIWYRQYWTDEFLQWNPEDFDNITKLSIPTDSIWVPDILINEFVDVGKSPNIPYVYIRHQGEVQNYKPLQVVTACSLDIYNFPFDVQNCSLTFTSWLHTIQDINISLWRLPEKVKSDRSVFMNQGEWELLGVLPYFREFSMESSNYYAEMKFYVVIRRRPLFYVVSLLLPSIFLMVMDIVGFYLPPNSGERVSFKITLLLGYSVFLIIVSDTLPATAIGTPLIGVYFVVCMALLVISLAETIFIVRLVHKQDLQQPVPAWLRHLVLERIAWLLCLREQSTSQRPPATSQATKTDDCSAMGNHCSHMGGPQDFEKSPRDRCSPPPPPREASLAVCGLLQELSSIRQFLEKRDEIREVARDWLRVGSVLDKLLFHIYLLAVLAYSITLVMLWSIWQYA

On to `Nc1cc2c3c(c1)C(c1ccccc1)=N[C@@H](NC(=O)c1cccnc1)C(=O)N3CC2`, for which the compound was classed as inactive in assay [1], in assay [2] and in [3]. Regarding `CCC1(c2ccccc2)C(=O)N=C(O)NC1=O` (stereo not drawn), the compound was classed as inactive in assay [1]. On to `CSC(C)(C)C=NO`, for which the compound was classed as inactive (in assay [2]; in [4]; in the assay with NCBI gene 100848466).

For `Nc1ccc(Cl)cc1`, in assay [5], the compound was called inactive.

As to `CC(Cc1ccc(OCC(=O)O)cc1)NCC(O)c1csc(C(F)(F)F)n1` (stereo not drawn), the compound was called inactive in assay [6]. Turning to `c1ccc2c(c1)Nc1ccccc1S2`, the outcome in [7] and in assay [3] was inactive. Consider `O=P1(N(CCCl)CCCl)NCCCO1` (stereo not drawn), for which, in [4], the call was inactive. Take `CCCCCCCc1ccc(O)cc1`: the compound was called inactive in assay [8]. Besides, in assay [9], the AC50 is 0.766 µM (active). In the case of `O=P(OCC(Br)CBr)(OCC(Br)CBr)OCC(Br)CBr` (stereo not drawn), in assay [8], the AC50 was 6.63 µM (active). For the compound `CCCCOCCOP(=O)(OCCOCCCC)OCCOCCCC`, the result in assay [10] was inactive.

In the case of `CCCCC(CC)COP(=O)(Oc1ccccc1)Oc1ccccc1` (stereo not drawn), the result in [10] was inactive.

Consider `ClC(Cl)(Cl)c1ccccc1`, for which the result in assay [9] was inactive. Regarding `Cc1ccc2c(c1N)C(=O)c1ccccc1C2=O`, in assay [10], the outcome was inactive. Regarding `CC(C)Nc1ccc(Nc2ccccc2)cc1`, the outcome in assay [10] was inactive. For the compound `c1ccc(OP(Oc2ccccc2)Oc2ccccc2)cc1`, the outcome in assay [11] was inactive. For the compound `CCOP(=S)(Oc1ccc([N+](=O)[O-])cc1)c1ccccc1` (stereo not drawn), the AC50 with NCBI gene 100848466 is 10.4 µM (active). As for `CCCCN(CCCC)SN(C)C(=O)Oc1cccc2c1OC(C)(C)C2`, in the assay with NCBI gene 100848466, the compound was classed as inactive.

Values taken from PubChem BioAssay (EPA / NIEHS).
